Results taken from the supplement of paper PMC10981050.
Counter-ions that a name gives are not always drawn.

Each compound was assayed on K562 (assay: cell viability relative to vehicle control; higher = less cytotoxic). Details: 10 µM; SRSF2 genotype: SRSF2 wt/wt.
Method in brief: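 Four leukaemia lines, as CRISPR-edited mutant clones and isogenic wild-type clones, were tested against Selleck bioactive, kinase and epigenetic probe libraries after removal of identity-inconsistent compounds. Cells were exposed to a single 10 µM dose for 48 h, and CellTiter-Glo luminescence was then read. Viability was calculated relative to the on-plate vehicle control.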
`CCc1c(O)cc(O)c(C(=O)c2ccc(OCCN3CCOCC3)c(OC)c2)c1CC(=O)N(CCOC)CCOC` showed a cell viability of 25.7%.
For `O=C(NCCS(=O)(=O)c1ccc(C(F)(F)F)cn1)c1ccc(Cl)cc1`, the cell viability was 102%.
In the case of `Clc1ccc2c(c1)CCc1cccnc1C2=C1CCNCC1` [Desloratadine], the cell viability is reported as 93.2%.
Work on `Cc1ccc(C(=O)O)c(O)c1` [4-Methylsalicylic acid] yielded a cell viability of 103%.
In the case of `CCC(=O)Nc1cccc(Oc2nc(Nc3ccc(N4CCN(C)CC4)cc3OC)ncc2Cl)c1`, the cell viability is reported as 90.6%.
Compound `CN(N=O)C(=O)NC1C(O)OC(CO)C(O)C1O` (stereo not given) [Streptozotocin (STZ)] has a cell viability of 105%.
For `C=CS(=O)(=O)NC1CCN(C(=O)CNc2cc(I)c(Cl)cc2OC)CC1` [K-Ras(G12C) inhibitor 9], the cell viability was 82.8%.
`CCCc1nn(C)c2c(=O)[nH]c(-c3cc(S(=O)(=O)N4CCN(C)CC4)ccc3OCC)nc12` [Sildenafil citrate] gave a cell viability of 103%.
`CNC(=O)Nc1ccc(-c2nc(N3CC4CCC(C3)O4)c3cnn(C4CCC5(CC4)OCCO5)c3n2)cc1` gave a cell viability of 34.4%.
`CO/N=C(\C(=O)N[C@@H]1C(=O)N2C(C(=O)O)=C(CSc3nc(C)c(CC(=O)O)s3)CS[C@H]12)c1csc(N)n1` [Cefodizime Sodium] was tested, and the cell viability was 103%.
With `COC(=O)C1=C(C)NC(C)=C(C(=O)OCCN2CCN(C(c3ccccc3)c3ccccc3)CC2)C1c1cccc([N+](=O)[O-])c1` (stereo not given) [Manidipine (Manyper)] the cell viability was 53.3%.
Work on `Cc1cccc(CC(=O)N2CCc3c2ccc(-c2cn(C)c4ncnc(N)c24)c3F)n1` yielded a cell viability of 80.4%.
Compound `CNC1CCCN(c2c(F)cc3c(=O)c(C(=O)O)cn(C4CC4)c3c2OC)C1` (stereo not given) [Balofloxacin] has a cell viability of 105%.
`Cc1ccc(S(=O)(=O)NC(=O)NN2CC3CCCC3C2)cc1` (stereo not given) [Gliclazide (Diamicron)] showed a cell viability of 109%.
`CN1CC2c3ccccc3Oc3ccc(Cl)cc3C2C1` (stereo not given) [Asenapine maleate] gave a cell viability of 88.2%.
In the case of `CC[C@H]1OC(=O)[C@H](C)[C@@H](O[C@H]2C[C@@](C)(OC)[C@@H](O)[C@H](C)O2)[C@H](C)[C@@H](O[C@@H]2O[C@H](C)C[C@H](N(C)C)[C@H]2O)[C@](C)(O)C[C@@H](C)/C(=N\OCOCCOC)[C@H](C)[C@@H](O)[C@]1(C)O` [Roxithromycin (Roxl-150)], the cell viability is reported as 94.9%.
Compound `CC(C)c1nc(CN(C)C(=O)N[C@H](C(=O)N[C@@H](Cc2ccccc2)C[C@H](O)[C@H](Cc2ccccc2)NC(=O)OCc2cncs2)C(C)C)cs1` [Ritonavir] has a cell viability of 82.6%.
For `Nc1nccc(Oc2ccc3c(C(=O)Nc4cccc(C(F)(F)F)c4)cccc3c2)n1`, the cell viability was 87.9%.
With `N[C@@H](Cc1c[nH]c2ccc(O)cc12)C(=O)O` [5-hydroxytryptophan (5-HTP)] the cell viability was 94.2%.
`CCCOc1ccc2c(c1)CC[C@@H]1[C@@H]2CC[C@]2(C)[C@@H](OC)CC[C@@H]12` [Promestriene] gave a cell viability of 94.1%.
`CCOCCn1c(N2CCCN(C)CC2)nc2ccccc21` [Emedastine] showed a cell viability of 101%.
Compound `COc1cc2c(c(OC)c1OC)-c1c(cc3c(c1OC)OCO3)C[C@H](C)[C@](C)(O)[C@H]2OC(=O)c1ccccc1` [Schisantherin A] has a cell viability of 97.5%.
`COc1ccc2c(c1O)-c1c(O)c(OC)cc3c1[C@H](C2)[N+](C)(C)CC3` [Magnoflorine] gave a cell viability of 101%.
In the case of `NCc1c[nH]c(=S)n1[C@H]1CCc2c(F)cc(F)cc2C1` [Nepicastat hydrochloride], the cell viability is reported as 96.6%.
In the case of `CC(=O)Nc1ccc(OC(=O)c2ccccc2OC(C)=O)cc1` [Benorylate], the cell viability is reported as 98.9%.
For `CCC(=O)NC[C@@H]1C[C@H]1c1cccc2c1CCO2` [Tasimelteon], the cell viability was 84.4%.
For `COc1ncnc(NS(=O)(=O)c2ccc(N)cc2)c1OC` [Sulfadoxine (Sulphadoxine)], the cell viability was 98.1%.
With `N[C@@H](Cc1cc(I)c(Oc2cc(I)c(O)c(I)c2)c(I)c1)C(=O)O` [Levothyroxine sodium] the cell viability was 106%.
For `C=C(C)[C@@H]1CC[C@]2(C(=O)O)CC[C@]3(C)[C@H](CC[C@@H]4[C@@]5(C)CC[C@H](O)[C@@](C)(CO)[C@@H]5CC[C@]43C)[C@@H]12` [23-Hydroxybetulinic acid], the cell viability was 91.1%.
With `C[C@]12C=CC(=O)C=C1CC[C@H]1[C@@H]3C[C@@H](O)[C@](O)(C(=O)CO)[C@@]3(C)C[C@H](O)[C@@]12F` [Triamcinolone (Aristocort)] the cell viability was 106%.
In the case of `O=C(O)C1=CO[C@@H](O[C@@H]2O[C@H](CO)[C@@H](O)[C@H](O)[C@H]2O)[C@H]2[C@@H]1C=C[C@]2(O)CO` [Monotropein], the cell viability is reported as 107%.
For `Cn1ncc(Cl)c1-c1cc(C(=O)N[C@H](CN)Cc2cccc(F)c2)sc1Cl`, the cell viability was 51%.
For `Cc1ccc(OCC(O)C(C)NC(C)C)c2c1CCC2` (stereo not given), the cell viability was 92.1%.
Work on `CN1CCCN(C(=O)c2cccc(-c3ccc(/C=C4/C(=O)Nc5ccc(Cl)cc54)o3)c2)CC1` yielded a cell viability of 0.41%.
For `O=S(=O)(c1ccccc1)c1cnc2c(N3CCNCC3)cccc2c1`, the cell viability was 94.6%.
`CCn1c2ccccc2c2cc(Nc3ccnc(NCCCN4CCOCC4)n3)ccc21` showed a cell viability of 6.8%.
Compound `Cc1cn(-c2cc(NC(=O)c3ccc(C)c(Nc4nccc(-c5cnccn5)n4)c3)cc(C(F)(F)F)c2)cn1` [Radotinib] has a cell viability of 22.1%.
Work on `CCCOc1ccc2[nH]c(NC(=O)OC)nc2c1` [Oxibendazole] yielded a cell viability of 28%.
Work on `COCC1=C(C(=O)OC(C)OC(=O)OC(C)C)N2C(=O)[C@@H](NC(=O)/C(=N\OC)c3csc(N)n3)[C@H]2SC1` (stereo not given in full) [Cefpodoxime proxetil] yielded a cell viability of 92.6%.
For `Oc1c(F)cc(-c2cnccc2-c2ccc(N3CCOCC3)cc2)cc1F`, the cell viability was 105%.
